SSB-PriA inh: K. pneumoniae PriA-SSBct interaction inhibition | AlphaScreen SSBct-PriA binding, biotinylated peptide | inhibition, % at 33 µM | 430,000 tested, 0.6% active; in the data active = inhibition mostly above about 37%, no sharp cut-off; inactive = mostly below about 20%;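 note: plate controls were negative control peptide for no effect and reference peptide for full effect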
Mtb hypoxia rep: reduces hypoxia-regulated biosensor signal in M. tuberculosis. AID 1159583. M. tuberculosis hypoxia-regulated fluorescent reporter, fluorescence. fluorescence inhibition, % (concentration not given with the values). 300,000 tested, 0.1% active; in the data active = fluorescence inhibition mostly above about 23%, no sharp cut-off; inactive = mostly below about 17%
ugtP null kill: compounds lethal to S. aureus RN4220 ugtP deletion mutant; OD600 growth, 16 h; growth inhibition, % (no concentration beside the values); 330,000 tested, 0.54% active; AID 1259309; in the data active = growth inhibition above about 68%;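 note: plate controls were untreated wells for no effect and antibiotic for full effect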
PfHsp40 rescue: rescue of PfHsp40-mediated yeast toxicity; 340,000 tested, 0.68% active; S. cerevisiae expressing PfHsp40, growth rescue, ATP luminescence; growth rescue, % at 12.5 µM; AID 504582; in the data active = growth rescue above about 28%, passing the limit was not always enough;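 note: yeast W303a lacking pdr1 and pdr3 grown in galactose medium; growth measured after three days at 30 °C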
Sa RN4220 lethal: kills Staphylococcus aureus RN4220; S. aureus RN4220 growth, OD600, 16 h; 330,000 tested, 0.33% active; inhibition, % (test concentration not listed); AID 1259311; in the data active = inhibition above about 85%;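 note: plate controls were untreated cells for no effect and reference antibiotic for full effect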
VHR inh abs: DUSP3 (human) phosphatase inhibition | AID 1654 | P51452 | inhibition, % at 13.3 µM | 290,000 tested, 0.52% active | recombinant VHR phosphatase, pNPP absorbance; in the data active = inhibition above about 50%
Target sequence (P51452 whole entry, looked up): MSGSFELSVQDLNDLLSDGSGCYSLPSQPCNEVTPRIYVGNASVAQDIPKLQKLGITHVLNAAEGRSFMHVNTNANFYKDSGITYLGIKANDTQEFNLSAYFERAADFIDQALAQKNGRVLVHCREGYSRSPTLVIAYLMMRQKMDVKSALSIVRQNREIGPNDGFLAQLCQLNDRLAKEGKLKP
Active calls of the source: *; ? = inconclusive; . = not tested or not shown; ! = not active in a repeat. The list is not random: actives were taken first. Their share in the collection is about 1.8%.

SMILES	SSB-PriA inh	Mtb hypoxia rep	ugtP null kill	PfHsp40 rescue	Sa RN4220 lethal	VHR inh abs
CCOC(=O)C(=NNc1ccccc1)c1csc(Nc2ccccc2)n1	1.3	-1.2	93.2*	.	92.2*	.
N#Cc1nc(COc2ccc(Cl)cc2Cl)oc1N1CCOCC1	56.0*	-0.8	-3.2	-0.1	6.3	8.5
CCOc1cc(CNc2ccc(CNc3ncn[nH]3)cc2)ccc1OCc1ccccc1	43.0*	9.7	73.6	-0.9	12.3	-7.2
Oc1ccc(-c2[nH]ncc2Oc2ccccc2)c(O)c1O	37.0	.	.	.	.	.
C=CCC(CC(=O)NC(CO)Cc1ccccc1)C(=O)NC(COC(=O)C(CC=C)Cc1ccc(F)cc1)Cc1c[nH]c2ccccc12 (configuration not stated)	.	36.2*!	1.1	.	0.9	.
Oc1c(N=Nc2ccccc2)sc2ccccc12	25.3	10.8	5.4	1.2	4.2	12.8
N#Cc1nc(COc2ccc(Br)cc2)oc1N1CCCC1	50.8*	.	14.5	6.4	11.5	-22.1
CCCCn1c(SCC(=O)NCc2ccco2)nc2c1c(=O)n(C)c(=O)n2C	2.7	11.4	3.2	44.5*	-4.2	8.9
CCOC(=O)c1sc(N2N=C(C)C(N=Nc3cccc(C)c3)C2=O)nc1C (configuration not stated)	1.6	4.0	3.1	-1.1	14.6	55.2*
CN(C(=O)c1ccno1)c1nnc(-c2ccccn2)s1	41.5*	.	-2.6	-0.1	1.7	.
CCC(C)n1ncn(-c2ccc(N3CCN(c4ccc(OCC5COC(Cn6cncn6)(c6ccc(Cl)cc6Cl)O5)cc4)CC3)cc2)c1=O (configuration not stated)	8.5	-11.8	-10.8	181.2*!	2.4	-6.2
OC(COc1ccc(C23CC4CC(CC(C4)C2)C3)cc1)C[N+]1(Cc2ccccc2)CCOCC1 (configuration not stated)	45.0*	.	.	.	.	.
O=C(N/N=C\c1cc(Cl)ccc1O)c1ccc(S(=O)(=O)N2CCCCC2)cc1	.	.	.	0.1	.	64.4*
CCCCCCCCCCOC(=O)C[N+](C)(C)C/C=C(/C)Cl	-16.9	1.4	100.3*	-2.4	16.1	2.6
CCC(C)C(NC(=O)NCc1cccc(OC)c1)C(=O)OC (configuration not stated)	.	5.2	-4.8	.	4.7	.
Cc1ccc(S(=O)(=O)Nc2nc(-c3ccccc3)cs2)cc1	-4.0	10.0	3.5	1.6	0.2	9.4
Cc1ccc(OCc2ccc(-c3nc(C#N)c(N4CCCCC4)o3)o2)cc1	81.8*	.	.	.	.	.
CC(CC(=O)Nc1ccc(Cl)cn1)=NNC(=O)Cc1cccs1	-7.2	-4.7	1.3	.	3.6	.
CCCOc1c(Br)cc(C=NO)cc1OC	-6.6	.	85.8*	.	-5.2	.
CCCCCCCn1ccc(=N)cc1	-1.3	.	4.7	-0.5	0.8	-9.9
COC1=C(Br)C(=O)c2ncccc2C1=O	40.7*	.	.	-0.3	.	.
O=C(Nc1ccc2scnc2c1)C1CC1	-3.0	.	.	.	.	.
O=C(CCn1nc(-c2ccccc2)cc1-c1ccccc1)N/N=C\c1ccco1	20.0	.	.	.	.	.
O=C(NCC(c1ccco1)N1CCc2ccccc2C1)NC1CCCCC1 (configuration not stated)	0.0	.	.	.	.	.
COc1ccc(Cl)c2sc(N3CCCC3)nc12	-5.0	.	.	.	.	.
SMILES	SSB-PriA inh	Mtb hypoxia rep	ugtP null kill	PfHsp40 rescue	Sa RN4220 lethal	VHR inh abs
COC1C=CO[C@@]2(C)Oc3c(C)c(O)c4c(O)c(c(C=NN5CCN(C)CC5)c(O)c4c3C2=O)NC(=O)C(C)=CC=CC(C)C(O)C(C)C(O)C(C)C(OC(C)=O)C1C (some centres not stated)	.	.	96.8*	.	97.9*	.
CCCCC(=O)NC(c1ccco1)c1cc(Cl)c2cccnc2c1O (configuration not stated)	6.6	12.1	5.3	359.7*	23.0	4.0
O=C(CC1CC2CCC1C2)Nc1nc(-c2ccccn2)cs1 (configuration not stated)	7.4	12.3	0.9	438.1*	6.8	13.0
CCOc1ccc(NC(=O)c2csc3c2CCCC3)cc1	115.4*	.	.	0.6	.	-3.6
Cc1ccc(O)c(C(=O)c2cnc3c(c2)COc2ccc(C)cc2-3)c1	39.4*	.	44.6	1.0	5.8	-0.1
COc1ccc(-c2c(-c3ccc(S(C)(=O)=O)cc3)sc3ccc(OC)cc23)cc1	-20.8	.	.	1.3	.	.
N/C(=N\OC(=O)CCCOc1ccc(Cl)cc1Cl)c1ccccn1	.	15.0	2.8	2.0	0.8	29.8
CC12CC3(C)CC(C)(C1)CC(c1ccc(Br)c(Br)c1)(C2)C3	-17.0	.	.	.	.	.
O=C(NCC1(O)CCCC1)c1cccc(F)c1	-35.0	.	.	.	.	.
Cc1cc(OCCn2cc(/C(N)=N/O)c3ccccc32)ccc1Cl	.	2.5	93.1*	0.9	11.3	35.3
COc1cc(C(CC(=O)Nc2ncccc2C)N2Cc3ccccc3C2=O)cc(OC)c1OC (configuration not stated)	0.1	-5.5	2.3	1.9	4.7	52.6*
Cc1ccc(S(=O)(=O)N2C(=O)CCC2C(=O)N2CCN(C)CC2)cc1 (configuration not stated)	-4.6	4.5	7.7	-0.6	5.2	0.1
CCS(=O)(=O)c1cccc(C(=O)N(CCCN(C)C)c2nc3ccc([N+](=O)[O-])cc3s2)c1	-10.0	.	.	.	.	.
CCOc1ccc(-c2[nH]ncc2-c2ccccc2)c(O)c1	3.6	4.2	2.8	-0.5	-7.3	1.3
O=C1N(c2ccc(Cl)cc2)C(c2ccccc2)N2CCCN12 (configuration not stated)	-12.6	-4.6	3.1	1.2	-3.1	13.3
CCOC(=O)c1c(S(=O)(=O)N(C)Cc2ccccc2)c(C)n(C)c1C	-6.2	1.0	4.5	0.6	3.7	57.7*
Cc1c(C2(O)CCCCC2)[nH]c2cc(C(F)(F)F)ccc12	5.6	19.6	-4.0	?	-4.8	.
COc1ccc(N2CCN(S(=O)(=O)c3c(C(=O)N4CCOCC4)c(C)n(C)c3C)CC2)cc1	-4.0	0.3	6.0	0.2	6.5	51.2*
COc1cc(OC)cc(-c2cc(N)n(S(=O)(=O)c3cccc4nsnc34)n2)c1	39.0*	-9.7	-7.4	1.1	-8.4	-8.8
Cc1ccc(CN2C(=O)CCC2C(=O)NC(C)C)cc1 (configuration not stated)	-16.7	8.0	-3.6	77.6*	3.2	-14.9
CN1CCN(C(=O)C2CCN(c3ncnc4c3nc3n4CCCCC3)CC2)CC1	-2.9	-8.3	1.1	-0.8	0.6	10.8
Cc1cc2ncn(/N=C/c3ccc([N+](=O)[O-])s3)c2cc1C	.	.	.	-0.2	.	10.2
O=S(=O)(c1ccc(F)c(Cl)c1)N1CCC(Cc2ccccc2)CC1	-10.0	.	.	.	.	.
Cc1cn2nc(C(=O)Nc3ccc(S(C)(=O)=O)cc3)cc2c(=O)[nH]1	-14.0	.	.	.	.	.
Oc1ccccc1N=Nc1ccccc1O	41.3	15.0	7.3	31.8*	12.7	7.7
COC1(OC)C(=NO)C(=NO)CCC1O (configuration not stated)	-8.1	8.1	7.5	.	2.4	.
CCc1nccn1CCC(=O)N1CCCC(Nc2ccc(C(C)C)cc2)C1 (configuration not stated)	24.4	14.3	0.0	2.4	-0.1	22.5
CC1=CCC[C@@H]2[C@@](C)(CC/C(C)=C/C(=O)O)[C@H](C)CC[C@@]12C	-2.5	.	.	58.4*	.	0.2
Cc1ccc(NC(=O)c2ccc(Cl)c(S(=O)(=O)NCc3ccco3)c2)c(O)c1	-8.7	-7.3	-2.9	0.1	3.9	.
